# HepG2 tox: kills HepG2 cells in TGF-b inhibitor counter-screen; HepG2 CAGA-GFP viability, ATP luminescence, 18 h; 410,000 tested, 0.76% active; AID 588856; Potency, µM (top dose mostly 46.1 µM), without a hit: at the top dose activity change, negative = cytotoxicity, most hits filed as cytotoxic
#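 CellTiter-Glo luminescence gave cytotoxicity after 18 hours at 37 degrees C. The cells were HepG2 CAGA-GFP in 1% FBS DMEM, stimulated with 500 pg/mL TGF-beta after compound addition. %Activity was normalised to no-cell wells (complete cell-killing) and DMSO (no toxicity), and curves were fitted and classified.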
# TGFb SMAD3 inh: TGF-b pathway inhibition | Potency, µM (titrated, usually from 46.1 µM), without a hit: at the highest dose activity, negative = inhibition, usual class: inhibitors | 410,000 tested, 1.2% active | AID 588855 | HepG2 CAGA-GFP TGF-b/SMAD3 reporter, GFP fluorescence, 18 h; TGF-beta stimulated, 500 pg/mL final; also: % is scaled to controls: 0 for no effect and ±100 for the full control effect; nearly all actives have a fitted effect of over 65% in size
#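 Using HEPG2 CAGA-GFP reporter cells at 1000 cells/well, we pinned test compounds, stimulated with recombinant TGF-beta (500 pg/mL final) and measured total well GFP after 18 h.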
# HT1080 IDH1KD tx: HT-1080 IDH1 knockdown cell toxicity (counter line); 360,000 tested, 2% active; HT-1080 IDH1 knockdown viability, ATP luminescence, 48 h; Potency, µM (top dose mostly 46.1 µM), without a hit: at the highest dose activity, negative = toxicity, hits mostly cytotoxic;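 also: 0% = DMSO wells and -100% = cell-free medium wells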
#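 % activity derives from luminescence (CellTiter-Glo), normalised to DMSO and no-cell wells. HT-1080-IDH1KD cells, 750/well, had 48 h compound exposure at 37 °C.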
# KB-V1 MDR tox: KB-V1 MDR subline cytotoxicity; KB-V1 MDR cells viability, CellTiter-Glo, 72 h; Potency, µM (top dose mostly 46.1 µM), hits mostly cytotoxic; 400,000 tested, 3.4% active; also: % is scaled to controls: 0 for no effect and ±100 for the full control effect; nearly all actives have a fitted effect of over 60% in size
#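 Compound-treated KB-V1 multidrug-resistant cells, 72 h, 37 degrees C; viability by CellTiter-Glo. Fitted qHTS curves give the values.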
# KB-3-1 cytotox: KB-3-1 parental cell cytotoxicity | KB-3-1 viability, CellTiter-Glo ATP luminescence, 72 h | Potency, µM (titrated, usually from 46.1 µM), actives largely listed as cytotoxic | 400,000 tested, 1.4% active; also: % is scaled to controls: 0 for no effect and ±100 for the full control effect; nearly all actives have a fitted effect of over 60% in size
#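 Luminescent ATP read-out (CellTiter-Glo) measures survival of drug-naive KB-3-1 cells after 72 h compound exposure at 37 °C. Titration series was screened from lowest to highest concentration, with DMSO vehicle plates as background controls.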
# HT1080NT lethal: kills 2HG-producing HT-1080-NT fibrosarcoma cells. 360,000 tested, 1.6% active. HT-1080-NT fibrosarcoma viability, CellTiter-Glo ATP luminescence, 48 h. AID 686970. Potency, µM (series often up to 46.1 µM), inactives show at the top dose activity, negative = less viability, hits mostly cytotoxic;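 also: NT is the 2HG producing partner of a matched IDH1 knockdown line; 0% = DMSO-treated cells and -100% = media-only wells without cells; nearly all actives have a fitted effect of over 55% in size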
#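 Luminescent CellTiter-Glo readout after 48 hours of compound exposure at 37 degrees C defined viability of HT-1080-NT cells. Activity was normalized to DMSO wells and cell-free media wells; concentration-response curves were fitted and assigned curve classes.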
# Numbers without * were called inactive; i = inactive; ? = inconclusive; . = no result shown; [ ] = dose if it differs, or a comment. The list is not random: actives were taken first. Their share in the collection is about 6.6%. Calls follow the shape of the dose curve; as a rule, active = well fitted curve in the direction sought with a large enough effect; inconclusive = small, poorly fitted or top-dose-only effect, or another doubt; inactive = no such curve, though single readings can be large; an effect the other way counts as inactive or inconclusive. Potency is read from the fitted curve at half-maximal effect.
SMILES,HepG2 tox,TGFb SMAD3 inh,HT1080 IDH1KD tx,KB-V1 MDR tox,KB-3-1 cytotox,HT1080NT lethal
COc1ccc(N2CC(C(=O)Nc3ccccc3N3CCCC3)CC2=O)c(OC)c1 (configuration not stated),9%,?,23µM*,?,7.3µM*,?
CN(C)S(=O)(=O)c1cccc(NC(=O)c2cccc(S(=O)(=O)N3CCCCC3)c2)c1,-3%,-20%,7%,18µM*,?,7%
COc1ccc(NC(=O)CN(C)C(=O)c2cccc(S(=O)(=O)N3CCCc4ccccc43)c2)cc1,0%,-23%,-9%,i,i,-1%
CCCCn1c(Oc2cccc(C(=O)OC)c2)nc2c1c(=O)n(C)c(=O)n2C,-52%,-9%,.,i,i,.
O=C(NCCc1ccc(F)cc1)C(=O)NCC(c1cccs1)S(=O)(=O)c1ccc(F)cc1 (configuration not stated),-20%,-18%,.,i,i,.
CCCCn1c(SCC(=O)Nc2cc(C(F)(F)F)cc(C(F)(F)F)c2)nnc1C(CC)N(C)C (configuration not stated),-10%,66%,-23%,15µM*,i,-25%
O=C(CCn1c(=O)c2cccn2c2ccc(F)cc21)NCCc1ccccc1Cl,-47%,?,.,.,.,.
CCOC(=O)[C@H]1[C@H]2COc3ccc(Br)cc3[C@@H]2N2C(=O)CN(Cc3ccco3)C(=O)[C@@]12C,8%,-9%,6%,?,i,0%
CCn1c(=O)cc(SCC(=O)NCCc2ccc(OC)cc2OC)c2ccccc21,-10%,0%,.,i,i,.
COc1ccc2cc(/C(C)=N/NC(=O)c3cc(C)oc3C)ccc2c1,-29%,-16%,6%,i,i,11%
CCc1noc(C)c1C(=O)Nc1ccc(C)c(S(=O)(=O)N2CCCCCC2)c1,-25%,?,-16%,7.3µM*,i,-4%
Cc1cc(-c2ccccc2)nc(N/N=C/c2ccc(O)cc2O)n1,-26%,?,2.1µM*,?,?,?
C=C1C=C(C(F)F)n2ncc(C(=O)NC(C)CC)c2N1 (configuration not stated),0%,-13%,.,i,i,.
COc1ccc(CNS(=O)(=O)c2ccc(F)c(C(=O)Nc3c(C)cc(C)cc3C)c2)cc1,-1%,0%,.,i,i,.
Cc1ccc(Cl)cc1NC(=S)N/N=C/c1cccc2ccccc12,11%,-4%,2.6µM*,2.1µM*,5.8µM*,3.7µM*
Cc1ccc(SC[C@H](Cc2ccccc2)N2CCN(CC(C)C)CCC2=O)cc1,-17%,?,8%,i,i,7%
CCOC(=O)CC/C(=N\NC(N)=O)c1ccc(OC)c(Cl)c1,-41%,?,10%,8.2µM*,i,21%
Cc1cccc(N=N/C(=C\O)C(=O)c2ccc(Br)cc2)c1,-70%,10µM*,?,?,?,?
C=CCn1c(SCC(=O)c2[nH]c(C)c(C(=O)OCC)c2C)nc2scc(-c3ccc(OC)cc3)c2c1=O,-27%,2%,-18%,?,4.6µM*,-20%
CCN(CC)C(=O)CSc1nc2c(sc(=S)n2Cc2ccco2)c(=O)n1-c1ccccc1,6%,-15%,0%,8.2µM*,i,0%
COc1ccc(S(=O)(=O)N2CCCCC2)cc1NC(=O)c1cncc(Br)c1,10%,1%,3%,i,i,16%
CCN1CCc2c(sc(-n3cccc3)c2C(C)NC(=O)Nc2cc(Cl)c(OC)cc2OC)C1 (configuration not stated),-48%,?,.,.,.,.

# High-throughput results as filed in PubChem BioAssay.
